# Compound activity from PubChem.
# The list is not random: actives were taken first. Their share in the collection is about 2%.
# GRP78 ERSR act: ER stress response induction in glioma; AID 602332; 0.02% of 420,000 active; U87-MG GRP78 promoter luciferase reporter, 16 h; Potency, µM, without a hit: at the top dose activation, actives largely listed as activators; also: series mostly up to about 76 µM; % of control where 0% means no effect; nearly all actives have a fitted effect of over 35% in size
#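 ERSR induction read as luciferase luminescence (Bright-Glo, 10 min at room temperature) in stably transfected human U87-MG glioma cells exposed to compounds for 16 h, using GRP78 as sensor.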
# TDP-43 yeast inh: inhibitors of TDP-43 toxicity in yeast; TDP-43 expressing yeast growth rescue, BacTiter-Glo, 24 h; Potency, µM (series often up to 46.1 µM), for the others: at the highest dose growth rescue (activation), actives largely listed as activators; AID 652104; 1.8% of 410,000 active; also: % of control where 0% means no effect; nearly all actives have a fitted effect of over 50% in size
#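 Readout is BacTiter-Glo luminescence of cell growth, so inhibitors register as activators. TDP-43-expressing yeast at OD600=0.02 in galactose medium, after raffinose pregrowth to mid-log, were incubated with compound for 24 hr at 30 deg C.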
# MBNL1 CUG block: MBNL1-poly(CUG) RNA binding inhibition; Potency, µM (highest dose often 57.5 µM), without a hit: at the highest dose activity change, negative = inhibition, most hits filed as inhibitors; AID 2675; 0.036% of 280,000 active; TR-FRET MBNL1-His/biotin-(CUG)12 binding, 665/545 ratio; active = well fitted inhibition curve with a large enough effect in the signal ratio, with a control signal flat, not every such curve was filed as active; inconclusive = small, poorly fitted or top-dose-only effect, or effect the other way, or a change in a side signal; inactive = no such curve, though single readings can be large or run the other way; the % refers to the signal ratio; also: % is scaled to controls: 0 for no effect and ±100 for the full control effect
# Target sequence (Q9NR56 whole entry, looked up): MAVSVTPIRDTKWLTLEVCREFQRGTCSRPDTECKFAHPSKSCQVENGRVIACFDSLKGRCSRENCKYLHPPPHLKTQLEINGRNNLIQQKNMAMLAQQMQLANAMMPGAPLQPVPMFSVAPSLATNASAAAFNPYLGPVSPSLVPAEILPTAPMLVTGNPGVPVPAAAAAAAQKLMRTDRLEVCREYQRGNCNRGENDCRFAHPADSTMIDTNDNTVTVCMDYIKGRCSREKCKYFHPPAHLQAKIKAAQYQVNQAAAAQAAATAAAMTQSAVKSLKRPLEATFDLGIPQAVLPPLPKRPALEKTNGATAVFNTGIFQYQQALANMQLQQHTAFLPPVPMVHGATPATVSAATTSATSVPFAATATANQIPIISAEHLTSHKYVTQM
#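 MBNL1-His + Biotin-(CUG)12, cpd titration 92 nM–58 uM; Tb anti-His Ab 0.055 ng/ul, SA-XL665 5 nM (final); 60 min RT; ratiometric 665/545 nm, Ex 340 nm; normalized to buffer and full-complex controls.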
# aSyn yeast inh: alpha-synuclein toxicity inhibition in yeast; Yeast expressing alpha-synuclein, growth rescue, BacTiter-Glo, 24 h; AID 652106; 0.14% of 370,000 active; Potency, µM (series often up to 46.1 µM), for inactives: at the top dose growth rescue (activation), most hits filed as activators; also: % of control where 0% means no effect; nearly all actives have a fitted effect of over 65% in size
#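 Rescue of yeast growth: cells expressing toxic alpha-synuclein, induced in galactose at OD600 0.02, incubated with compound 24 h at 30 C. ATP luminescence quantified growth; inhibitors of toxicity appear as activators.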
# Abeta rescue: A-beta toxicity reversal in yeast; yeast expressing A-beta42, growth rescue, OD600, 48 h; response scale: 0% DMSO, 100% iron-clioquinol control; Potency, µM (doses to about 46.1 µM), most hits filed as activators; 0.063% of 410,000 active; also: nearly all actives have a fitted effect of over 55% in size
#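 Yeast A-beta toxicity model in growth medium with pinned compounds, 48 h at 30 C; growth read as absorbance at 600 nm. Normalized to FeCl3/clioquinol equimolar mix (positive) and DMSO (negative).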
# FUS yeast rescue: rescues growth of FUS-expressing yeast; AID 1347120; 0.24% of 390,000 active; S. cerevisiae FUS-expressing, growth rescue, OD600, 24 h; Potency, µM (highest dose often 76.6 µM), most hits filed as activators;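 also: plate controls were DMSO vehicle for no effect and reference control for full effect; nearly all actives have a fitted effect of over 55% in size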
#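 Yeast expressing FUS under galactose induction, OD 0.005 in 2% galactose medium; compounds in a dilution series, 24 h at 30C. Growth rescue by absorbance at 600 nm; CP55940 positive control, DMSO negative.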
# An asterisk follows results filed as active; i = inactive; ? = inconclusive; . = no result shown. Unless noted, calls follow the shape of the dose curve; as a rule, active = well fitted curve in the direction sought with a large enough effect; inconclusive = small, poorly fitted or top-dose-only effect, or another doubt; inactive = no such curve, though single readings can be large; an effect the other way counts as inactive or inconclusive. Potency is read from the fitted curve at half-maximal effect.
SMILES,GRP78 ERSR act,TDP-43 yeast inh,MBNL1 CUG block,aSyn yeast inh,Abeta rescue,FUS yeast rescue
O=C(COC(=O)/C=C/c1ccco1)NCc1ccc(Cl)cc1,-1.7%,10µM*,.,5.5%,i,i
COc1cccc(N2CC(NC(=O)COc3ccc4ccccc4c3)CC2=O)c1 (configuration not stated),-0.4%,14.1µM*,.,.,?,i
C[C@@H]1CN(Cc2ccc3c(c2)CN(Cc2cn[nH]c2-c2ccccc2)CCO3)C[C@H](C)O1,-1.7%,.,.,.,.,.
CCc1ccc(-c2ccc3nnc(SCC(N)=O)n3n2)cc1,-4.4%,19.0%,?,0.7%,i,i
COc1cccc(OC)c1CN1CCC2(CCC(CNC(=O)c3ccn(C)n3)O2)CC1 (configuration not stated),-3.7%,.,.,.,.,.
O=C(COc1ccccc1Cl)NC(=S)Nc1ccccc1N1CCCC1,-3.0%,15.8µM*,-8.1%,6.2%,?,i
C[C@@]12CCC3[C@@](CCC4[C@@]3(C)CCC[C@@]4(C)C(=O)O)(CC1=O)C2 (some centres not stated),-2.2%,20µM*,.,5.0%,i,i
Cc1ccc(-c2ccc(CN3C(C)C(=O)N(Cc4cn(CCC5OCCO5)nn4)CCS3(=O)=O)cc2)cc1 (configuration not stated),-0.1%,25.2%,.,5.0%,i,?
O=c1ccc(C(F)(F)F)cn1Cc1cc(=O)n2ccsc2n1,-3.0%,1.3%,3.5%,-9.1%,i,i
O=C(c1ccccc1)C1CC1c1ccccc1 (configuration not stated),3.0%,?,.,?,i,i
Cc1cccc(C(=O)NCC2Cc3cc(F)cc(-c4cnccn4)c3O2)n1 (configuration not stated),0.7%,.,.,.,.,.
Cc1oc2c(c1C(=O)N1CCC(C)CC1)C(=O)c1ccccc1C2=O,-10.4%,12.6µM*,?,7.8%,i,i
Clc1ccccc1-c1nc(-c2cccnc2)no1,-5.8%,?,7.9%,4.1%,i,i
CCCCn1c(-c2cccs2)nc2nc3ccccc3nc21,5.1%,12.6µM*,?,4.8%,i,i
O=c1oc(CCO)cc2ccc(C#Cc3ccsc3)cc12,1.1%,17.8µM*,.,-2.4%,i,i
S=C(NCc1ccccc1)Nc1cccc(Cl)c1,-0.8%,28.2µM*,-12.9%,-10.9%,i,.
CCOC(=O)c1cnc2ccc(OC)cc2c1Nc1ccc(OCc2ccccc2Cl)cc1,-6.5%,20µM*,.,.,i,i
CC(C)(C)c1csc(NNC(=O)c2ccc(Cl)cc2)n1,2.1%,-18.2%,-0.4%,17.8µM*,i,?
COc1ccccc1C(=O)N1CCN(c2cccc(C(F)(F)F)c2)CC1,-12.2%,14.1µM*,10.0%,3.4%,i,i
C=CCN1[C@H](C#N)[C@@H](c2ccc(C#Cc3cccc(OC)c3)cc2)[C@H]1CO,.,.,.,.,.,i
COC(=O)C1=C(C)Nc2nc(-c3ccccc3)nn2C1c1ccc(C)o1 (configuration not stated),4.2%,0.0%,-14.1%,-12.1%,11.2µM*,i
COc1ccc(-c2csc(C(O)c3ccc(F)c(OC)c3)n2)cn1 (configuration not stated),1.8%,35.5µM*,.,19.3%,i,i
Cc1cccc(C(=O)O/N=C(/c2ccccc2)c2ccncc2)c1,-3.7%,7.08µM*,-6.8%,?,i,i
CC[C@]1(c2ccc(C)cc2)C(=O)N(C(=O)OC(C)C)N1C(=O)OC(C)C,.,.,.,.,.,i
CN(c1ccccc1C(=O)Nc1cccc([N+](=O)[O-])c1)S(C)(=O)=O,4.0%,10.1%,?,0.2%,i,i
SMILES,GRP78 ERSR act,TDP-43 yeast inh,MBNL1 CUG block,aSyn yeast inh,Abeta rescue,FUS yeast rescue
Clc1ccc(-c2n[nH]c3c2CCCC3)cc1,9.1%,15.8%,.,9.1%,i,i
S=C(Nc1cccc2ccccc12)NC1CCCCC1,7.1%,3.8%,0.5%,21.1%,12.6µM*,i
Cc1csc(NC(=O)c2cccn2C)n1,-1.6%,6.5%,-2.1%,0.0%,i,i
O=C(NCC1Cc2cc(-c3cnc4ccccc4c3)cc(F)c2O1)c1cnsn1 (configuration not stated),5.3%,.,.,.,.,.
CCc1cccc(C)c1NC(=O)c1cnn(-c2ccc(OC)cc2)c1C1CCN(C(=O)OC(C)(C)C)CC1,-2.8%,6.1%,.,.,i,22.4µM*
O=C(CCCCCn1c(=S)[nH]c2ccccc2c1=O)NCc1ccc2c(c1)OCO2,-1.7%,7.08µM*,17.3%,0.7%,i,i
Cc1ccccc1C(=O)OCn1nnc2ccccc2c1=O,-3.4%,14.1µM*,10.8%,24.7%,i,i
N[C@@H](C(=O)N[C@@H]1C(=O)N2C(C(=O)O)=C(CSc3cn[nH]n3)CS[C@H]12)c1ccc(O)cc1,-4.0%,.,.,.,.,.
CC(C)(C)n1ncc2c(=O)n(Cc3ccc(Cl)cc3C(F)(F)F)cnc21,-3.4%,.,.,.,.,.
Oc1ccc(Nc2nc(-c3ccc4ccccc4c3)cs2)cc1,.,.,5.7%,.,.,.
CCn1c(-c2ccccc2F)nc2cc(NC(C)=O)cc(C(=O)N(C)Cc3ccc4nccnc4c3)c21,-1.5%,.,.,.,.,.
CCCCNC(=O)C(=O)N/N=C/c1ccc(OCc2ccccc2)cc1,4.9%,-2.6%,.,-1.0%,i,i
COc1cccc(C(=O)OCC(=O)NCCNC(=O)COC(=O)c2cccc(OC)c2OC)c1OC,-3.9%,4.4%,-1.0%,8.5%,i,.
CCOc1cccc2sc(N(Cc3cccnc3)C(=O)c3ccc(C#N)cc3)nc12,-0.1%,-2.8%,.,.,i,i
COc1ccc(C(=O)Nc2cccc(OC(=O)c3ccco3)c2)cc1,4.2%,17.8µM*,-5.9%,1.0%,i,i
O=C(CCSCc1ccccc1Cl)N1CCN(c2ccc(F)cc2)CC1,-1.8%,15.8µM*,.,.,i,?
Cc1cc(C)c(C)c(OCc2nc(-c3cccnc3)no2)c1,-2.6%,-13.6%,-2.6%,.,i,i
